High-throughput results deposited in PubChem by National Center for Advancing Translational Sciences (NCATS).
KB-V1 cytotox – qHTS assay for MDR1-selective chemotherapeutics: Primary screen using the drug-selected MDR subline cells KB-V1; KB-V1 MDR cells viability, CellTiter-Glo, 72 h; Potency, µM (series often up to 46.1 µM), most hits filed as cytotoxic; 3.4% of 400,000 active; AID 1347076, 2019; further: nearly all actives have a fitted effect of over 60% in size
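Potencies derive from concentration-effect curves fitted to normalized luminescence (CellTiter-Glo) of KB-V1 cells treated for 72 h at 37 degrees C in phenol-red-free DMEM containing 10% FBS.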
MCF10A rereplic – A quantitative high throughput screen for small molecules that induce DNA re-replication in MCF 10a normal breast cells | MCF 10A DNA re-replication, Hoechst nuclear intensity, 48 h | Potency, µM (highest dose often 46.1 µM), most hits filed as activators | 2.9% of 350,000 active | AID 624296, 2012; further: nearly all actives have a fitted effect of over 50% in size
KB-3-1 tox – qHTS assay for MDR1-selective chemotherapeutics: Primary screen using the parental adenocarcinoma cell KB-3-1 | KB-3-1 viability, CellTiter-Glo ATP luminescence, 72 h | Potency, µM (doses to about 46.1 µM), usual class: cytotoxic | 1.4% of 400,000 active | AID 1347075, 2019; further: nearly all actives have a fitted effect of over 60% in size
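Viability of parental KB-3-1 cells, measured by CellTiter-Glo luminescence, followed a 72 h incubation at 37 °C with pinned compounds in phenol-red-free DMEM containing 10% FBS.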
SW480 rereplic – A quantitative high throughput screen for small molecules that induce DNA re-replication in SW480 colon adenocarcinoma cells | SW480 DNA re-replication, Hoechst DNA content imaging, 48 h | Potency, µM (titrated, usually from 46.1 µM), most hits filed as activators | AID 624297, 2012 | 1.8% of 340,000 active; further: nearly all actives have a fitted effect of over 55% in size
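DNA re-replication was detected as more nuclei of elevated Hoechst intensity after 48 hr exposure to compound (23 nL pinned per well of 250 cells).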
HT1080NT lethal – qHTS for induction of synthetic lethality in tumor cells producing 2HG: qHTS for the HT-1080-NT fibrosarcoma cell line | HT-1080-NT fibrosarcoma viability, CellTiter-Glo ATP luminescence, 48 h | Potency, µM (titrated, usually from 46.1 µM), hits mostly cytotoxic | 1.6% of 360,000 active;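 further: NT is the 2HG producing partner of a matched IDH1 knockdown line; nearly all actives have a fitted effect of over 55% in size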
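Viability by CellTiter-Glo luminescence after 48 h compound exposure at 37C of HT-1080-NT cells (750/well, RPMI, 5% FBS). % activity scaled between DMSO wells and medium-only wells, then curve-fitted and categorized by curve class.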
HT1080 IDH1KD tx – qHTS for induction of synthetic lethality in tumor cells producing 2HG: qHTS for the HT-1080-IDH1KD cell line; HT-1080 IDH1 knockdown viability, ATP luminescence, 48 h; Potency, µM (titrated, usually from 46.1 µM), hits mostly cytotoxic; 2% of 360,000 active; AID 686971, 2013
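CellTiter-Glo luminescence after 48 h compound exposure at 37 degrees C of IDH1-knockdown HT-1080 cells in 5% FBS RPMI. %Activity scaled between DMSO wells and cell-free media wells, with curves fitted and assigned curve classes.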
A number is an active result; 0 = inactive; ? = inconclusive; - = not tested or not shown; [ ] = dose if it differs, or a comment. Shown are actives, neighbours in structure and some others; about 7.9% of the full set was active somewhere. The call rests on the fitted dose curve; in most records, active means well fitted curve in the direction sought with a large enough effect; inconclusive means small, poorly fitted or top-dose-only effect, or another doubt; inactive means no such curve, though single readings can be large; an effect the other way counts as inactive or inconclusive.

SMILES	KB-V1 cytotox	MCF10A rereplic	KB-3-1 tox	SW480 rereplic	HT1080NT lethal	HT1080 IDH1KD tx
O=C(Nc1ccc(-c2nc3ccccc3s2)c(OC(=O)c2ccccc2)c1)c1ccccc1	0	0	0	0	0	0
C/C(=N\NC(=O)C1CC1)c1ccc(OC(F)F)cc1	13µM	0	?	0	0	0
O=C(NCc1ccc2c(c1)OCO2)C1CCN(c2ccc(S(=O)(=O)N3CCCC3)cc2)CC1	2.59µM	0	?	0	0	0
O=C(Nc1cccc(F)c1)N1CCC(c2ccccc2)CC1	0	?	0	0	0	0
O=C(O)C1(Nc2ccc(Cl)cc2)CCCC1	?	0	0	0	0	0
CCN(CC)c1ccc(NC(=O)c2ccco2)c(C)c1	0	0	0	0	0	0
Cc1ccc(N(CC(=O)Nc2ccc(OC(F)(F)F)cc2)S(=O)(=O)c2c(C)noc2C)cc1	0	-	0	-	-	-
CCC(CC)c1nnc(NC(=O)C2CC(=O)N(c3ccc4c(c3)OCCO4)C2)s1 (stereo not given)	21µM	0	0	0	0	0
CC(C)OC(=S)N/C(=N\S(=O)(=O)c1ccccc1)c1ccccc1	0	0	0	0	7.08µM	8.91µM
Cc1ccc(-c2cc(C(=O)Nc3nccs3)c3ccccc3n2)c(C)c1	13µM	?	0	0	0	0
O=C(CCc1ccccc1)NC(=S)Nc1ccccc1Br	0	0	0	0	0	0
CCN(C(=O)COc1cc(=O)n(CC)c2ccccc12)c1cccc(Cl)c1	2.1µM	0	?	0	0	0
CCc1nccn1C(=O)c1cnn2c(C(F)F)cc(-c3ccc(C)cc3)nc12	?	18µM	?	?	0	0
CN(C)S(=O)(=O)c1ccc(C(=O)Nc2nc(-c3cc4ccccc4o3)cs2)cc1	0	4.6µM	0	0	?	?
Cc1cc(C)c(C)c(S(=O)(=O)NCC(=O)NCc2ccco2)c1C	18µM	0	0	?	0	0
CCCCC(O)(CCCC)C(=O)NN(C(=O)OCC)c1ccccc1	13µM	0	0	0	0	0
CC1(C)C2([N+](=O)[O-])CN3CC1([N+](=O)[O-])CN(C2)C3C(O)C(O)C(O)CO (stereo not given)	0	0	0	10.3µM	0	0
Nc1nc(N)c(N)c(=O)[nH]1	0	-	0	-	-	-
Cc1ccc(S(=O)(=O)Nc2ccc3c(c2)CCC3)cc1	20.6µM	0	?	0	0	0
CC(OC(=O)c1cc(-c2cccnc2)nc2ccccc12)C(=O)Nc1ccc2ccccc2c1 (stereo not given)	0	16µM	0	0	0	0
COC(=O)c1cc(=O)n(CCc2ccccc2F)c(=Nc2ccc(F)c(Cl)c2)s1	0	?	?	0	21µM	18µM
Cc1cc(C)c2c(CC(=O)NCc3ccco3)coc2c1	15µM	?	?	0	?	?
COc1ccc(C(=O)Nc2ccc(NC(=O)c3ccco3)cc2)cc1	0	0	0	9.2µM	?	?
NC(=O)c1ccc[n+](CC(=O)c2ccc(NC(=O)c3ccccc3)cc2)c1	?	0	0	0	0	0
Cc1cc(C)c(NC(=O)CN(C2CCCCC2)C2CCCCC2)c(C)c1	?	3.7µM	0	1.8µM	0	0
SMILES	KB-V1 cytotox	MCF10A rereplic	KB-3-1 tox	SW480 rereplic	HT1080NT lethal	HT1080 IDH1KD tx
COc1ccccc1CNC(=O)CNC(=O)c1ccc(Br)o1	0	0	?	0	0	0
CNc1oc(/C=C/c2cccc(OC)c2)nc1C#N	0	21µM	0	18µM	0	0
COc1ccc(CN2CCC2(C)C(=O)Nc2cccc(NS(C)(=O)=O)c2)c2ccccc12 (stereo not given)	2.9µM	-	?	-	?	?
CC(=O)Nc1c(-c2ccc3ccccc3c2)nc2ccccn12	0	0	0	0	0	0
Cc1ccc(Br)cc1S(=O)(=O)N1CCN(c2ccccc2)CC1	0	0	0	0	0	0
Cc1ccc(-c2nnc(SCC(=O)Nc3sc(C)c(C)c3C#N)n2C)cc1	0	0	0	0	0	0
CSc1ncccc1C(=O)N1CCCC(C(=O)c2cc(F)ccc2F)C1 (stereo not given)	?	0	0	0	0	0
Clc1ccc(-c2c[n+]3c(n2-c2ccccc2)SCC3)cc1	0	0	15µM	0	0	0
Cc1c(C(=O)C(=O)N2c3ccc(F)cc3CCC2C)c2ccccc2n1C (stereo not given)	2.91µM	2.59µM	2.91µM	7.31µM	3.26µM	2.31µM
COc1ccc2[nH]c(=O)c(C(c3nnnn3C(C)(C)C)N(Cc3ccco3)CC3CCCO3)cc2c1 (stereo not given)	0	0	0	7.3µM	0	?
CCOC(=O)c1c(NC(=O)C(=O)N/N=C/c2ccccc2O)sc2c1CCCCC2	3.66µM	0	?	?	?	?
COc1ccc(C(=O)N[C@H](C(=O)NCc2ccco2)C(C)C)cc1	0	0	0	0	0	0
COc1ccc(NC(=O)CN(C)C(=O)CCNC(=O)Nc2ccccc2)cc1	0	0	0	0	0	0
Cc1ccc2nc3c(c(Nc4ccc(O)cc4)c2c1)CCC3	0	?	0	?	0	0
CCC1SC(CC)C(=O)N(CC(=O)NCc2ccc(F)cc2)C1=O (stereo not given)	0	0	0	0	0	0
O=C(CCC1CCCCC1)Nc1ccccc1-c1ccccc1	?	0	0	0	0	0
CCOc1ccc2c(S(=O)(=O)O)cccc2c1[N+](=O)[O-]	0	0	0	0	0	0
CC1Cc2ccccc2N1S(=O)(=O)c1cnc(Cl)c(Br)c1 (stereo not given)	0	?	0	?	0	0
O=c1cc(N2CCN(c3ccccc3Cl)CC2)[nH]c(=O)n1Cc1ccc(F)cc1	21µM	2.1µM	4.6µM	?	?	2.6µM
Cc1c(OCc2ccccc2)c(=O)ccn1Cc1ccc(F)cc1	?	0	?	?	0	0
CCNC(=O)C1(C)CCN(Cc2csc(-c3ccccc3)n2)C1 (stereo not given)	0	-	0	-	0	0
Cc1ccc(-c2cc3ncc(C(=O)c4cc(Cl)c(C)cc4O)cn3n2)cc1	0	-	0	-	-	-
